Compounds without any hit were thinned out: in the full panel of roughly 83,000, 20% have a hit.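 Step 1: grow cells in 96-well plates. Step 2: add test compound at a single concentration. Step 3: incubate 48 h. Step 4: record percent growth.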 A number with no mark means an inactive call. Activity calls are given as the source filed them. How the source made its calls: active means growth percent below 10; inactive means the rest.
Key:
Test in all cases: NCI-60 one-dose screen, 48 h (100 = growth as untreated, 0 = no growth, -100 = all killed)
Settings in all cases: 10 µM
NCI-H23 lung = test system: NCI-H23 lung
NCI-H322M lung = test system: NCI-H322M lung
HOP-62 NSCLC = test system: HOP-62 NSCLC
NCI-H460 lung = test system: NCI-H460 lung
NCI-H522 lung = test system: NCI-H522 lung
A549/ATCC NSCLC = test system: A549/ATCC NSCLC
786-0 renal = test system: 786-0 renal
COLO 205 colon = test system: COLO 205 colon
DU-145 prostate = test system: DU-145 prostate
K-562 leukemia = test system: K-562 leukemia
MALME-3M melanoma = test system: MALME-3M melanoma
MDA-MB-231 breast = test system: MDA-MB-231 breast
RXF 393 renal = test system: RXF 393 renal
SF-268 CNS = test system: SF-268 CNS
SF-295 CNS = test system: SF-295 CNS
SF-539 CNS = test system: SF-539 CNS
UACC-257 melanoma = test system: UACC-257 melanoma
M14 melanoma = test system: M14 melanoma
HCT-15 colon = test system: HCT-15 colon

Compound	growth (NCI-H23 lung)	growth (NCI-H322M lung)	growth (HOP-62 NSCLC)	growth (NCI-H460 lung)	growth (NCI-H522 lung)	growth (A549/ATCC NSCLC)	growth (786-0 renal)	growth (COLO 205 colon)	growth (DU-145 prostate)	growth (K-562 leukemia)	growth (MALME-3M melanoma)	growth (MDA-MB-231 breast)	growth (RXF 393 renal)	growth (SF-268 CNS)	growth (SF-295 CNS)	growth (SF-539 CNS)	growth (UACC-257 melanoma)	growth (M14 melanoma)	growth (HCT-15 colon)
COc1ccc(-c2nn(-c3cccc(NC(=O)Nc4cccc(C(F)(F)F)c4)c3)cc2-c2ccncc2)cc1Cl	5.45% (active)	24.4%	25.2%	2.43% (active)	-6.94% (active)	7.5% (active)	24.2%	1.37% (active)	22%	8.89% (active)	-10.4% (active)	1.25% (active)	23.2%	23.5%	5.07% (active)	16.2%	-5.98% (active)	4.56% (active)	23.5%
COc1cc2c(cc1OCCCCCCN1CCN(CC(=O)Nc3ccc(Cl)cc3C(=O)c3ccccc3Cl)CC1)N=CC1CCCN1C2=O (stereo not given)	-56.1% (active)	-97.8% (active)	-77.9% (active)	-30.5% (active)	-69% (active)	-93% (active)	-85.4% (active)	-60.1% (active)		-62.3% (active)	-92.3% (active)	-100% (active)		-61% (active)	-94.9% (active)	-95.2% (active)		-67.4% (active)	-100% (active)
COc1cc(-c2cc(/C=C/C(=O)c3ccc(N)cc3)[nH]n2)cc(OC)c1OC	24.6%	11.4%	23.9%	-28.9% (active)	10.8%	1.29% (active)	-28.9% (active)	-45% (active)	7.2% (active)	10.9%	58.3%	-2.03% (active)	-23.2% (active)	-9.2% (active)	22.9%	-64.1% (active)	29.2%	34.8%	-22.3% (active)
Cc1occc1-c1nnc(SCC(=O)c2ccc(NC(=O)CC(C)C)cc2)o1	110%	106%	99.6%	108%	81.9%	87.7%	96.3%	110%	109%	86.1%	89.8%	105%		132%	104%	101%		112%	
Clc1ccc(Sc2nc(NC3CC3)nc(Sc3ccc(Cl)cc3)n2)cc1	81%	86.7%		89.3%	59.1%		87.5%	74%	92.8%	75.2%	80.7%	81.1%	79.1%	79.3%	67.4%	95%	89.6%	86.2%	71.3%
COc1cc(C)ccc1C(=O)c1ccc(C)cc1OC	48.6%	44.5%	27.7%	5.93% (active)	-6.71% (active)	26.9%	48.7%	-24.9% (active)	0.538% (active)	10%		41.2%	-10.5% (active)	43.5%	-39.1% (active)	3.62% (active)	60.3%	12.4%	36.3%
CC(=O)N1C/C(=C/c2ccc(Cl)cc2)C(=O)/C(=C/c2ccc(Cl)cc2)C1	-28% (active)	-9.19% (active)		-14.1% (active)	-66.4% (active)	-24.6% (active)	-59.3% (active)	-48.8% (active)	-30.5% (active)	2.09% (active)	-56.4% (active)	-23.6% (active)	-92.8% (active)	-26.8% (active)	-30.1% (active)	-39.4% (active)	-32.2% (active)	-51.1% (active)	-5.84% (active)
CN(C)CCN1C(=O)c2cccc3c(-c4ccc5ncn(C6CCCCC6)c5c4)ccc(c23)C1=O	30.5%	25.3%		1.4% (active)	4.65% (active)	3.34% (active)	19.1%	8.59% (active)	27%	6.76% (active)	30.8%	33.6%	26.3%	35.8%	23.1%	31.9%	23.1%	30.2%	12.5%
O=C(Nc1cccc(Cl)c1)Nc1nccs1	94.7%	92.6%	94.6%	98.9%	7.88% (active)	28.6%	95.6%	126%	114%	85.8%	93.5%	93.2%	103%	107%	97.6%	88.4%	-10.8% (active)	89.3%	86.2%
Cn1c([N+](=O)[O-])cnc1/C=C1\Oc2cc(Cl)ccc2C1=O	-22.8% (active)	60.4%	16.5%	-32.1% (active)	-53.8% (active)	3.98% (active)	-6.4% (active)	-52.9% (active)	-18.3% (active)	35.8%	-56.7% (active)	-27.7% (active)	-66.8% (active)	-37.4% (active)	38.5%	28%	-42% (active)	-34.7% (active)	3.55% (active)
O=C(N/N=C/c1cc2ccccc2c2ccccc12)c1cc(O)c(O)c(O)c1	70.2%	74.6%	54.5%	88.1%	-41.3% (active)	94.4%	82.6%	72.7%	75.8%	20.2%	49%	68.4%	75%	46.7%	88.8%	50%	75.3%	61%	60%
O=[N+]([O-])c1ccc(Oc2cccnc2)c([N+](=O)[O-])c1	96.5%	94.8%	104%	109%	36.3%	102%	93.2%	55.5%	86.2%	16.1%		94%	63.9%	97.5%	104%	75.7%	63.6%	84.9%	53.1%
COc1cc(-c2cc(/C=C3\C(=O)Nc4ccc(Cl)cc43)[nH]n2)cc(OC)c1OC	38.3%		44.6%	38%	20.2%	40.4%	61.6%	11.4%		8.43% (active)		52.4%	69.2%	38.2%	46.9%	45.1%	18.7%	5.02% (active)	7.21% (active)
CC/C(=C(/c1ccc(OCCN(C)C)cc1)c1ccc(OC(=O)CCCCC(=O)c2c(C)[nH]c(/C=C3\N=C(c4ccc[nH]4)C=C3OC)c2C)cc1)c1ccccc1	86.7%	72.2%	77.9%	61.2%	4.55% (active)		67.4%	72%	34.2%	7.12% (active)	39.5%	-17.5% (active)	37.2%	51.5%	72.6%	78.6%	90.1%	-1.63% (active)	27.1%

— PubChem BioAssay (NCI)
